Source: the supplement of paper PMC4954754
± gives the uncertainty stated by the source.

Tested on: HEK293T-Rex XBP1-RLuc
Test: XBP1-RLuc splicing reporter activation, triplicate, relative to 500 nM thapsigargin (% of thapsigargin); higher = stronger IRE1/XBP1s reporter activation
Conditions: 6.8 µM; 18 h; screen: confirmation
Experimental: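 HEK293T-Rex cells stably expressing the ERSE-firefly luciferase (BiP promoter, ATF6-preferring) or XBP1-splicing Renilla luciferase (IRE1/XBP1s) reporter, 1536-well plates, compound at 6.8 µM for 18 hr at 37 °C; luminescence read […] and expressed as % activation = 100*(compound - median DMSO)/(median 500 nM thapsigargin - median DMSO). Primary screen was single-pass; confirmation screen in triplicate (mean ± SD).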

Structure (SMILES) | XBP1-RLuc splicing reporter activation
O=C(CCCN1CCC2(CC1)C(=O)NCN2c1ccccc1)c1ccc(F)cc1 | 202 ± 6.1
C/C=C(/C)C(=O)O[C@H]1C(C)=C2[C@H]([C@@H]1OC(=O)CCCCCCC)[C@@](C)(OC(C)=O)C[C@H](OC(=O)CCC)[C@@]1(O)[C@H]2OC(=O)[C@@]1(C)O | 104
CNc1ccc2oc(C[C@H]3O[C@@]4(CC[C@H]3C)O[C@H]([C@H](C)C(=O)c3ccc[nH]3)[C@H](C)C[C@H]4C)nc2c1C(=O)O | 50 ± 2.1
O=C(CCCN1CCC2(CC1)C(=O)N(Cc1cccc(F)c1)CN2c1ccccc1)c1ccc(F)cc1 | 185 ± 9.3
CC(=O)NC1C(OC2OC(CC(O)C3OC(n4ccc(=O)[nH]c4=O)C(O)C3O)C(O)C(O)C2NC(=O)/C=C\CCCCCCCCCC(C)C)OC(CO)C(O)C1O (stereo not given) | 61.23 ± 0.33
